# From PubChem BioAssay AID777 (Sanford-Burnham Center for Chemical Genomics, 2007)
# The campaign covered roughly 96,000 compounds. About 19,000 (20%) were called active.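 How the source made its calls: active means blocking of liver enzyme CYP2C9 beyond about 50% at 5 µM (limit read from the data); inactive means the rest.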 Not all results are given here.
# Target: Cytochrome P450 2C9 (Homo sapiens) (UniProt P11712)
# Assay: blockers of cytochrome P450 2C9 activity – biochemical, luminescence, ADME assay, primary screen (AID 777)
# Conditions: CYP2C9 Supersomes, luciferin-H conversion, at 5 µM, active compounds read high
# Sequence of Cytochrome P450 2C9 (Homo sapiens) (P11712 whole entry, looked up): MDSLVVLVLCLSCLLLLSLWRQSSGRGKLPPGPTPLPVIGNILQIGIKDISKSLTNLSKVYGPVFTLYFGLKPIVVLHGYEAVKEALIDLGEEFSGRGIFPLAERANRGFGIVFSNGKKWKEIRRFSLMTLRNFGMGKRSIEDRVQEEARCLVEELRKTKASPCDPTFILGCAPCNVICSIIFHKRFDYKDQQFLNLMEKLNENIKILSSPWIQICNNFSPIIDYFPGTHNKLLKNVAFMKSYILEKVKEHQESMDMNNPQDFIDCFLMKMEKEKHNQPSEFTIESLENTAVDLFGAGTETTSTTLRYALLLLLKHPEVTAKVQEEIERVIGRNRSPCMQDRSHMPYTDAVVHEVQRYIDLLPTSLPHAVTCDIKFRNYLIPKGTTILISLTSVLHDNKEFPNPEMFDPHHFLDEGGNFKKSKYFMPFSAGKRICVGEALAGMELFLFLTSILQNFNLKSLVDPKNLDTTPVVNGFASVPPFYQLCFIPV
row,SMILES,inhibition
1,Cc1cccc2cc(CN(Cc3cccs3)C(c3nnnn3C3CCCC3)C(C)C)c(=O)[nH]c12 (stereo unspecified),-38.3% (inactive)
2,CCCN(c1ccc(C(C)C)cc1)S(=O)(=O)c1c(C)[nH]c(=O)[nH]c1=O,21.6% (inactive)
3,N#C/C(=C1/CCCN1)c1ccccn1,7.3% (inactive)
4,CC(=O)c1c(N2CCOCC2)nc(=S)n(Cc2ccccc2)c1C,12.5% (inactive)
5,COC(=O)C(CC(=O)Nc1cc(C)ccc1C)Nc1ccccc1OC (stereo unspecified),7.7% (inactive)
6,CC(=O)NC1=NC(=O)CS1,11.7% (inactive)
7,C=CCn1c(C(C)NC(=O)CC)nc2ccccc21 (stereo unspecified),-3.6% (inactive)
8,CCOc1cc(-c2noc(CCC(=O)N3CCOCC3)n2)ccc1OC,-11.7% (inactive)
9,CCOC(=O)C1=C(CC)Nc2ccccc2N=C1NC(=O)c1cccc(S(=O)(=O)N2CCCC2)c1,90.2% (active)
10,Cc1cc(C)c(S(=O)(=O)NCCCN2CCOCC2)cc1Br,-101% (inactive)
11,CCOC(=O)C1=C(C)NC(=O)N(C(C)=O)C1c1ccc(Cl)cc1 (stereo unspecified),74.3% (active)
12,O=C(NCc1ccco1)c1sc2cccc(F)c2c1Cl,-26.6% (inactive)
13,Cc1cccc(NC(=O)C(C)N2C(=O)C3C4CC(C(Br)C4Br)C3C2=O)c1 (stereo unspecified),51.6% (active)
14,COc1ccccc1Nc1nc(N)nc(CN(C)C2CCCCC2)n1,-18.4% (inactive)
15,CC(=O)NC1CC2CCCC(C1)N2CC(=O)Nc1ccccc1 (stereo unspecified),50.7% (active)
16,Cc1ccc(N(C(=O)CC2NC(=O)NC2=O)C2(C(=O)NC3CCCC3)CCCCC2)cc1 (stereo unspecified),46.4% (inactive)
17,CC1CN(c2cc(=O)n(-c3cccc(Br)c3)c(=O)[nH]2)CC(C)O1 (stereo unspecified),-3.4% (inactive)
18,O=C(NCCN1C(=O)C2C3C=CC(C3)C2C1=O)Nc1ccccn1 (stereo unspecified),-16.2% (inactive)
19,C#CC(C)(C)NC(=O)CSc1nc2c(c(=O)n(C)c(=O)n2C)n1CCCC,23.7% (inactive)
20,CCc1ccc(-c2cc(C(=O)NCc3ccco3)c3ccccc3n2)s1,39.4% (inactive)
21,COC(=O)C1C(=O)NCC1c1ccc(OC)cc1 (stereo unspecified),-19.7% (inactive)
22,Cc1ccc(S(=O)(=O)c2ccc(Oc3ccccc3)cc2)cc1,-5.1% (inactive)
23,c1ccc(-c2cc(-c3nnc4sc(-c5ccccn5)nn34)[nH]n2)cc1,-2.3% (inactive)
24,CN(CCC#N)c1ncnc2scc(-c3ccccc3)c12,19.4% (inactive)
25,Cc1ccc(N2C(=O)S/C(=C/c3cn(C)c4ccccc34)C2=O)cc1,-33.6% (inactive)
26,COCCNc1nc(-n2nc(C)cc2C)nc2sc3c(c12)CCCC3,16.5% (inactive)
